Measured values reported in ChEMBL document CHEMBL4513216, “Probing the Open Global Health Chemical Diversity Library for Multistage-Active Starting Points for Next-Generation Antimalarials” (ACS Infect Dis, 2020).
The campaign covered roughly 69,000 compounds. About 8,600 (12%) showed an effect of 50% or more. Many of the other results were omitted from the sample, so strong results are more common in it than they were.

Tested on: Plasmodium berghei
Assay: Screen against P. berghei liver stage (PbLuc), transformed with Luciferase, at 10uM
Format: functional, HepG2
Conditions: tested at 10 uM

Row | SMILES | INHIBITION
1 | CN(Cc1ccc(N2CCOCC2)cc1)Cc1noc(C(C)(C)C)n1 | -8.51%
2 | Fc1cccc(OC2CCN(CCn3cc4ccccc4n3)CC2)c1 | 75.2%
3 | COc1cc(CNc2nc(N3CCOCC3)ns2)cc(OC)c1OC | 8.05%
4 | CN(c1ccccc1)c1ccc(CC2CCCN(CCO)C2)nn1 (stereo unspecified) | 16.5%
5 | CC(C)NC(=O)C1CN(C(=O)N(C)C)CC12CCOCC2 (stereo unspecified) | 89.2%
6 | CC(C)c1nnsc1CNC(=O)C1CCCN(C(=O)N(C)C)C1 (stereo unspecified) | 53.5%
7 | Cc1ccccc1N1CCCN(CC2(O)CCCNC2)CC1 (stereo unspecified) | 39.9%
8 | O=C(Nc1nccs1)NC1CCN(Cc2ccccn2)CC1 | 17.4%
9 | COc1ccc(N(C(=O)c2cnc(C)cn2)C(C)C)cc1F | 62.4%
10 | Cc1ccccc1SC1CCN(C(=O)C2CNCC(=O)N2)CC1 (stereo unspecified) | 1.37%
11 | CC(C)CN1CC(c2nc(-c3ccc(F)cc3)c[nH]2)CC1=O (stereo unspecified) | 27.5%
12 | CCC(C(=O)N(C)CCC1=CCN(C)CC1)c1ccccc1 (stereo unspecified) | 24%
13 | COc1ccc(CN2CCC=C(C(C)NC(C)=O)C2)cc1 (stereo unspecified) | 83.2%
14 | Cc1nc(C)n(CC2CCCN(CCC(=O)NC3CCCCC3)C2)n1 (stereo unspecified) | -4.16%
15 | CC(C)c1nc(C2CCCN2CCN2CCCCC2)no1 (stereo unspecified) | -0.55%
16 | Cn1nc(C2CCN(C(=O)Cc3ccsc3)CC2)c2cccnc21 | 28%
17 | CCCNC(=O)C1(Cc2cc(-c3ccccc3)no2)CCN(C(C)=O)C1 (stereo unspecified) | -3.94%
18 | CN(Cc1ccc(-n2ccnc2)cc1)CC1CCCN1c1cccnn1 (stereo unspecified) | -12.1%
19 | CN1CCCC(CCCc2cccnc2)(C(N)=O)C1 (stereo unspecified) | 50.1%
20 | CN(C)[C@@H]1CCN(C(=O)NC2CCCC2)[C@H]1Cc1cnn(C)c1 | 21%
21 | Cc1cc(C(=O)NCCc2nc3c(s2)CCCC3)n(C)n1 | 68%
22 | Cc1ccc(N2CCc3ncnc(C)c3CC2)nn1 | 35.8%
23 | Cn1c(N2CCOCC2)nc2cc(C(=O)NCC(F)(F)F)ccc21 | 20.9%
24 | CCCc1noc(C2CCCCN2C(=O)CCc2cnn(C)c2)n1 (stereo unspecified) | 1.56%

Row | SMILES | INHIBITION
25 | CC1CCCCN1S(=O)(=O)NCCNC(=O)c1ncccc1O (stereo unspecified) | -27.3%
26 | N#CC1Sc2nnc(-c3ccccc3F)n2N=C1N (stereo unspecified) | 11.6%
27 | O=C1CC[C@H]2[C@H](CCN2C(=O)C2CCOC2)N1Cc1ccncc1 (stereo partly specified) | 54.7%
28 | Cc1cc(C)n2c(CNCCNc3ccccc3)cnc2n1 | -35.2%
29 | N#CC1COCCN1C(=O)c1ccc2[nH]cnc2c1 (stereo unspecified) | -13.9%
30 | N#Cc1ccc(N2CC3(CCN(c4nccs4)C3)C2)nc1 | 37.9%
31 | CC(=O)N1CCN(Cc2c(C)ccc3ccccc23)CC(O)C1 (stereo unspecified) | 44.3%
32 | CCc1ncncc1C(=O)NCCNS(=O)(=O)c1ccc(C)cc1 | -70.7%
33 | Cc1csc2c(C3CCCN(C(=O)Cn4cncn4)C3)nc(C)n12 (stereo unspecified) | 7.19%
34 | CC1c2ncc(CN3CCN(C)CC3)n2CCN1CC1CC1 (stereo unspecified) | -10.4%
35 | C/C(Cl)=C/CNC(=O)C1CCC2(CC1)CN(C)C(=O)c1ccccc1O2 (stereo unspecified) | 7.96%
36 | CCC(CO)N(Cc1ccsc1)Cc1ccccc1C(=O)O (stereo unspecified) | -69.3%
37 | O=C(NCCNS(=O)(=O)c1ccc(C(F)(F)F)cc1)c1ccoc1 | 0.266%
38 | CSC(C)C(=O)N1CCCN(Cc2nccn2C)CC1 (stereo unspecified) | -5.25%
39 | Cc1ccc(C(=O)N2CCc3ccc(=O)n(CCN(C)C)c3CC2)o1 | -17.2%
40 | CC(C)(CN1CCC(Cc2ccc(CO)cc2)C1)N1CCOCC1 (stereo unspecified) | 23.5%
41 | O=C(CCc1ccccn1)N1CCCC1 | -8.11%
42 | O=C(c1ccccn1)C1CCCN(c2nccc(CCC(F)(F)F)n2)C1 (stereo unspecified) | 35.1%
43 | COc1ccc(C(=O)NCc2ccon2)cc1F | 11.6%
44 | CC(NC(=O)NCC1(O)CCC1)c1ccc(OCC2CC2)c(F)c1 (stereo unspecified) | 13.4%
45 | CC(CNC1CCN(c2ccccn2)CC1)Oc1ccc(F)cc1 (stereo unspecified) | 65.4%
46 | CCc1nnc(CN(C)c2nc(C3CCCC3)nc3c2cnn3C)o1 | 1.81%
47 | COc1cc(C(=O)NS(=O)(=O)c2cccc(C#N)c2)cc(OC)c1Br | 34.7%
48 | CCS(=O)(=O)N1C[C@H]2CN(Cc3ccc(OC)cc3)C(=O)[C@H]2C1 | -12.2%

Row | SMILES | INHIBITION
49 | Cc1cn2nc(N3CCN(Cc4nc(C(C)C)no4)CC3)sc2n1 | 42%
50 | CN(C)S(=O)(=O)N1C[C@@H](OCc2ccccn2)[C@H]2OCCC[C@H]21 | 56.1%
51 | CN(Cc1ccc(-n2cccn2)cc1)C(=O)CCC(F)(F)F | 35.1%
52 | CCCc1cc(N2CCCC2Cn2nc(C)nc2C)n2ncnc2n1 (stereo unspecified) | 53.4%
53 | Cc1cc(NCCNS(=O)(=O)c2cn(C)nc2C)c2ccccc2n1 | -5.8%
54 | Cc1nonc1CN(C)Cc1nc(-c2cccc(F)c2F)oc1C | 8.99%
55 | COC1CCN(S(=O)(=O)N2CCCC2c2ccco2)CC1 (stereo unspecified) | 49%
56 | O=C(NCCn1nc(C2CCNC2)c2cccnc21)c1ccccn1 (stereo unspecified) | 3.91%
57 | O=C(c1cn(CC(=O)N2CCCCC2)c2ccccc12)C1CC1 | 13.94%
58 | CC(=O)c1ccc(CN2CC(Oc3ccccc3C)C2)cc1 | 52%
59 | Cc1ccc(CN2CCn3c(CN4CCN(C)CC4)cnc3C2C)s1 (stereo unspecified) | 24.3%
60 | c1cnc(-c2nn3c(CN4CCOCC4)nnc3s2)cn1 | 4.35%
61 | Cn1cccc1C(=O)NC[C@]12COC[C@H]1CN(Cc1nccs1)C2 | -30.6%
62 | CN(c1ccc(C(N)=O)nn1)C1CCC1 | -8.73%
63 | Cc1cccc(N(C)S(=O)(=O)c2cc(C(=O)O)cs2)c1 | 22.3%
64 | CS(=O)(=O)NC1CCCN(C(=O)NCc2cccc(F)c2)C1 (stereo unspecified) | 29.4%
65 | CCc1cnc(CN(C(C)=O)C2CCN(CC(=O)N3CCCC3)C2)o1 (stereo unspecified) | 30.6%
66 | Cc1ncsc1C(=O)NCCc1cccs1 | -25.667%
67 | CN1CCC(c2n[nH]c(=O)n2-c2cccc(Cl)c2)CC1 | 14.1%
68 | CSc1ccc(C(=O)N2CCOCC2c2c(C)nn(C)c2C)o1 (stereo unspecified) | 23.4%
69 | CC(=O)N1C[C@H]2CC[C@@H](C1)N(C(=O)CCc1n[nH]c3c1CCCC3)C2 | 48.5%
70 | COC(=O)c1ccc(N(C(=O)c2ccncc2)C(C)C)c(C)c1 | 7.18%
71 | Cc1ccc2c(n1)N(CCn1cccn1)CCN(C(=O)CC1CC1)C2 | -1.64%
72 | CN1CCN(C(=O)c2ncn3c2CNS(=O)(=O)c2ccccc2-3)CC1 | 15.3%

Row | SMILES | INHIBITION
73 | Cc1ccc(-c2nc(CNCC3CN(C)CCO3)co2)c(C)c1 (stereo unspecified) | 7.12%
74 | O=C(Cn1ncc2ccccc21)Nc1ccnn1CC1CCOC1 (stereo unspecified) | 36.5%
75 | CC(C)COC(=O)N1CCN(C(=O)c2ccc3nccn3c2)CC1 | 50.1%
76 | CN1C(=O)CC(c2cnn(C)c2)C12CCN(C(=O)c1ccnnc1)CC2 (stereo unspecified) | 57.9%
77 | C/C=C(\C)CN1C[C@H](NC(=O)CCOC)[C@@H](c2ccc(C)o2)C1 | 63.5%
78 | Cc1cc(C)nc(C2CCCN2S(=O)(=O)N2CCOCC2)n1 (stereo unspecified) | 43.4%
79 | COc1ncccc1CN1CCC2(CC1)COCCN2C | 70.4%
80 | CC(C)c1nc2c(n1C)CCN(Cc1nc(-c3ccco3)no1)C2 | 7.08%
81 | CCn1nc(C)c(NC(=O)CN2CC[C@@H](F)C2)c1C | 24.5%
82 | CSC1=Nc2c(cnn2-c2ccccc2)C2=NCCCN12 | 73.9%
83 | Cc1ccc2c(c1)c(CNC(=O)C1CC(=O)N(CCN(C)C)C1)nn2C (stereo unspecified) | 82.4%
84 | CCc1oc(C(=O)N2CC[C@@H]3CC[C@H](C2)N3)cc1CN(CC)CC | 29.4%
85 | CSCC(=O)N[C@H]1CC[C@H](Nc2nccc(-c3cccnc3)n2)C1 | 49.7%
86 | Cc1nn(C)c(C)c1S(=O)(=O)N1CC[C@H]2O[C@@H](C)C[C@H]2C1 | 17.4%
87 | O=C(O)CCn1ccc(=O)c2ccccc21 | 35.1%
88 | COCC(O)CN1CCC(=O)N(CC2CC2)Cc2ccccc21 (stereo unspecified) | 21.5%
89 | CCC(=O)NC(Cc1cc(N(C)C)nc(C2CC2)n1)c1ccccc1 (stereo unspecified) | 33.8%
90 | Cn1cc(CNC2CCc3c(ccc(=O)n3Cc3cccnc3)C2)cn1 (stereo unspecified) | 55.7%
91 | CNC(=O)N1CCC2(CC1)c1ncc(-c3cccc(F)c3)n1CCN2C | 63.3%
92 | O=C1CCCN1CCN1CCCC(c2ccn[nH]2)C1 (stereo unspecified) | -24.2%
93 | Cc1cnn(CC2CCCN2C(=O)CCc2c(C)nn(C)c2C)c1 (stereo unspecified) | 0.825%
94 | N#Cc1cc(NC(=O)c2ccccn2)ccc1N1CCC(O)CC1 | -5.25%
95 | Cc1nn(C)c(N(C)C)c1CNC(C)COc1ccccc1F (stereo unspecified) | 23.4%
96 | Cc1ccc(F)c2c1CCCN2C(=O)c1cn(CC(=O)N(C)C)nn1 | 29.1%
